Laboratory results from PubChem BioAssay.
Where “and” joins values, the source holds several entries; their conditions need not be identical. Equal entries are not always repeated. Calls of active or inactive are those of the source. Unless noted, the rule behind the calls is not given here.

Experiments:
[1] = viability rescue of complex I mutant cybrids, primary screen, cell-based, galactose medium, ATP luminescence (AID 1645843;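 active = z-score of at least 1.8 in each of two replicates, scored against plate mean and spread of sample wells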;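 note: positive z means more ATP and so rescue of galactose-driven cybrid death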); conditions: complex I mutant cybrid cells, 72 h, stronger effect = higher value
[2] = circadian clock period modulators, cell-based, LOPAC library, luminescence reporter (AID 2774); conditions: circadian reporter cells, at 7 µM, actives lie on both sides;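 note: values are relative to mean of DMSO wells on each plate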
[3] = antimalarial activity against Dd2 strain (AID 2302;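 active = growth inhibition above 50% at the single 2 µM test dose, taken to imply half-maximal potency below 2 µM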;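 note: 0% = DMSO untreated growth and 100% = chloroquine plus artemisinin killed control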); conditions: P. falciparum Dd2 in RBCs, LDH growth readout, 72 h; at 2 µM; stronger effect = higher value
[4] = HepG2 cytotoxicity, primary screen, cytotoxicity control for P. falciparum antimalarial project, cell-based, ATP luminescence (AID 2303;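 active = inhibition above 50%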;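 note: 0% = DMSO wells and 100% = digitonin-killed cells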); conditions: HepG2 viability, 24-48 h, at 10 µM, stronger effect = higher value
[5] = target: L-lactate dehydrogenase (Plasmodium falciparum (isolate CDC / Honduras)) (UniProt Q27743); experiment: PfLDH activity inhibition – cell lysate, 3D7 strain, counter-screen for P. falciparum growth inhibition project (AID 2304);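 note: 0% = vehicle and 100% = reference inhibitor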; conditions: P. falciparum 3D7 crude extract, LDH APAD/NBT absorbance; at 2 µM; stronger effect = higher value
[6] = inhibition of 3D7 malaria parasite growth – strain 3D7 (AID 2306);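 note: 0% = DMSO wells and 100% = chloroquine plus artemisinin control wells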; conditions: P. falciparum 3D7 erythrocytic growth, LDH absorbance, 72 h; at 2 µM; stronger effect = higher value
[7] = LFS_MB_P medulloblastoma growth inhibition, cell-based, chromothripsis tumors, cisplatin or BGB combos (AID 1671449; in the data active = inhibition above about 80%;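 note: cells exposed for 96 hours; 0% = vehicle DMSO and 100% = killing by high DMSO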); conditions: LFS_MB_P medulloblastoma cells
[8] = HDN33 neuroblastoma growth inhibition, cell-based, chromothripsis tumors, cisplatin or BGB combos (AID 1671450; in the data active = inhibition above about 80%;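 note: cells exposed to compound for four days; 0% = vehicle DMSO and 100% = cell killing by high DMSO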); conditions: HDN33 neuroblastoma cells, stronger effect = higher value
[9] = ICB984 medulloblastoma cell growth inhibition, synergistic combos for chromothripsis tumors, cisplatin or BGB combos (AID 1671451); conditions: ICB984 medulloblastoma cells, drug combinations, stronger effect = higher value;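 note: cells exposed for 96 hours before readout; 0% = vehicle DMSO and 100% = killing by high DMSO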
[10] = LFS_MB_1R medulloblastoma cell growth inhibition, synergistic combos for chromothripsis tumors, cisplatin or BGB combos (AID 1671452; in the data active = inhibition above about 80%;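 note: cells exposed for 96 hours before readout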); conditions: LFS_MB_1R medulloblastoma cells, stronger effect = higher value
[11] = HTB85 osteosarcoma cell growth inhibition, synergistic combos for chromothripsis tumors, BGB or cisplatin IC20 combos (AID 1671453; in the data active = inhibition above about 80%;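 note: cells exposed for 96 hours before readout; 0% = vehicle DMSO and 100% = high DMSO killing control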); conditions: HTB85 osteosarcoma cells, drug combinations, stronger effect = higher value
[12] = CRL2098 osteosarcoma cell growth inhibition, synergistic combos for chromothripsis tumors, BGB or cisplatin IC20 combos (AID 1671454; in the data active = inhibition above about 80%;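 note: cells exposed for 96 h before readout; 0% = vehicle DMSO and 100% = killing by high DMSO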); conditions: CRL2098 osteosarcoma cells, drug combinations, stronger effect = higher value
[13] = HD-MB03 medulloblastoma cell growth inhibition, synergistic combos for chromothripsis tumors, BGB or cisplatin IC20 combos (AID 1671455; in the data active = inhibition above about 83%;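 note: 0% = vehicle DMSO and 100% = high DMSO as cytotoxic control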); conditions: HD-MB03 medulloblastoma cells, stronger effect = higher value
[14] = UWB1.289 ovarian carcinoma cell growth inhibition, synergistic combos for chromothripsis tumors, BGB or cisplatin combos (AID 1671456; in the data active = inhibition above about 80%;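 note: cells exposed to compound for four days; 0% = vehicle DMSO and 100% = killing by high DMSO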); conditions: UWB1.289 ovarian carcinoma cells, stronger effect = higher value
[15] = LFS_MB_2R medulloblastoma cell growth inhibition, synergistic combos for chromothripsis tumors, cisplatin combos (AID 1671457; in the data active = inhibition above about 80%;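 note: cells exposed to compound for four days before readout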); conditions: LFS_MB_2R medulloblastoma cells, stronger effect = higher value
[16] = MDA-MB-436 breast carcinoma cell growth inhibition, synergistic combos for chromothripsis tumors, BGB or cisplatin combos (AID 1671458); conditions: MDA-MB-436 breast carcinoma growth inhibition, drug combinations, stronger effect = higher value;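 note: cells exposed for 96 hours; 0% = vehicle DMSO and 100% = killing by high DMSO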
[17] = UWB1.289_BRCA1 ovarian cancer growth, cell-based, BGB or cisplatin combinations (AID 1671459; in the data active = inhibition above about 80%); conditions: UWB1.289 BRCA1 ovarian carcinoma, drug combinations, stronger effect = higher value
[18] = human astrocyte viability loss, single and combined drugs, cytotoxicity control for chromothriptic childhood tumor combination screen, cell-based, BGB or cisplatin IC20 combos (AID 1671460; in the data active = inhibition above about 80%;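 note: cells exposed to compounds for 96 hours before viability readout; 0% = vehicle and 100% = killing control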); conditions: Human astrocytes, drug combinations, stronger effect = higher value
[19] = growth inhibition of BT084 medulloblastoma cells, cell-based, ICGC_MB145, cisplatin and BGB IC40 combos (AID 1671461; in the data active = inhibition above about 80%;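 note: cells exposed to drugs for 96 hours; 0% = vehicle DMSO and 100% = high DMSO full killing control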); conditions: drug combinations, stronger effect = higher value
[20] = growth inhibition of RCMB18 medulloblastoma cells, cell-based, cisplatin and BGB IC40 combos (AID 1671462; in the data active = inhibition above about 80%;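 note: cells exposed to compound for four days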); conditions: stronger effect = higher value
[21] = growth inhibition of CRL1545 osteosarcoma cells, cell-based, cisplatin and BGB IC20 combos (AID 1671464; in the data active = inhibition above about 80%;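 note: cells exposed to compound for 96 hours before readout; 0% = vehicle DMSO and 100% = high DMSO killing control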); conditions: stronger effect = higher value
[22] = measured here: combination with BGB IC40, at 0.05 µM
[23] = measured here: with BGB IC20 combination, at 0.5 µM
[24] = measured here: with cisplatin IC20 combination, at 0.5 µM
[25] = measured here: combination with cisplatin, at 0.5 µM
[26] = measured here: combination with cisplatin, at 5 µM

Chain of L-lactate dehydrogenase (Plasmodium falciparum (isolate CDC / Honduras)) (Q27743 whole entry, looked up): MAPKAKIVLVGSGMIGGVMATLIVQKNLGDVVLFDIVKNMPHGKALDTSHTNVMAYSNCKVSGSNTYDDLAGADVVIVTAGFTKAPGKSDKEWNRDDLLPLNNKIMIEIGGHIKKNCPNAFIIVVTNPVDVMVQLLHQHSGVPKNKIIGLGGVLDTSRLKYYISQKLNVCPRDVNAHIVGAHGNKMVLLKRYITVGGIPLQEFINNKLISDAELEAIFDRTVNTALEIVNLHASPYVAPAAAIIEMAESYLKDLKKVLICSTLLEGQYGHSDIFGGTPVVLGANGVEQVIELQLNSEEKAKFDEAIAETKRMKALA

Structure (SMILES): CC(CCCC(C)(C)O)CCNC(C)Cc1ccsc1 (stereo unspecified)
- z-score [1]: -0.475 (inactive)

Structure (SMILES): CC(C)[C@@]1(NC(=O)[C@@H]2C=C3c4cccc5[nH]cc(c45)C[C@H]3N(C)C2)O[C@@]2(O)[C@@H]3CCCN3C(=O)[C@H](Cc3ccccc3)N2C1=O
- period change [2]: 0.465 h (inactive)

Structure (SMILES): C[C@]12CC[C@@H](O)CC1CC[C@@H]1[C@@H]2CC[C@]2(C)C(=O)CC[C@@H]12 (stereo partly specified)
- period change [2]: 0.105 h (inactive)

Structure (SMILES): COc1ccc(CN2CCN(C)C(CCO)C2)c(OC)c1OC (stereo unspecified)
- z-score [1]: -0.21 (inactive)

Structure (SMILES): CN1CCC23CCCC[C@H]2C1Cc1ccc(O)cc13 (stereo partly specified)
- period change [2]: -0.06 h (inactive)

Structure (SMILES): CP(=O)(O)CCCN
- period change [2]: -0.005 h (inactive)

Structure (SMILES): CC(CCCC(C)(C)O)NC(C)Cc1ccccc1F (stereo unspecified)
- z-score [1]: -0.515 (inactive)

Structure (SMILES): C=CCN1CCC2(C)c3cc(O)ccc3CC1C2C (stereo unspecified)
- period change [2]: -0.18 h (inactive)

Structure (SMILES): COc1ccc(CCN)cc1O
- period change [2]: 0.08 h (inactive)

Structure (SMILES): CC1(C)C(C(=O)N2CCC(n3cc(C4CC4)nn3)CC2)C1(C)C
- z-score [1]: -0.525 (inactive)

Structure (SMILES): O=c1c2cc(F)ccc2ncn1Cc1cn2ccccc2n1
- z-score [1]: 0.245 (inactive)

Structure (SMILES): N[C@@H](Cn1cc(I)c(=O)[nH]c1=O)C(=O)O
- period change [2]: -0.19 h (inactive)

Structure (SMILES): COc1cc(CCN)ccc1O
- period change [2]: -0.1 h (inactive)

Structure (SMILES): Oc1ccc2c3c1O[C@H]1[C@@H](O)CC[C@@]4(O)C(C2)N(CC2CCC2)CCC314 (stereo partly specified)
- period change [2]: -0.2 h (inactive)

Structure (SMILES): COC(=O)c1ccc(CC(C)NCC(O)c2cccc(C(F)(F)F)c2)cc1 (stereo unspecified)
- growth inhibition [3]: 87% (active) and 73% (active)
- inhibition [4]: -8% (inactive) and -9% (inactive)
- inhibition [5]: -4% (inactive) and -1% (inactive)
- growth inhibition [6]: 97% (active) and 94% (active)

Structure (SMILES): C=CCN1CCC2(C)c3cc(O)ccc3CC1[C@@H]2C (stereo partly specified)
- period change [2]: -0.025 h (inactive)

Structure (SMILES): C#CCOc1ccc(CC(C)NCC(O)c2cccc(C(F)(F)F)c2)cc1 (stereo unspecified)
- growth inhibition [3]: 74% (active) and 84% (active)
- inhibition [4]: 5% (inactive) and 28% (inactive)
- inhibition [5]: 1% (inactive) and -2% (inactive)
- growth inhibition [6]: 90% (active) and 93% (active)

Structure (SMILES): COc1cc(C2c3cc4c(cc3C(O)C3COC(=O)C23)OCO4)cc(OC)c1OC (stereo unspecified)
- inhibition ([7]; at 0.5 µM, stronger effect = higher value): 9.19% (inactive)
- inhibition ([7]; measured here: combination with BGB IC20, at 0.005 µM): -13.4%
- inhibition ([7]; measured here: combination with BGB IC40, at 0.005 µM): -36%
- inhibition [7, 22]: 14.5%
- inhibition ([7]; measured here: combination with cisplatin, at 0.5 µM, stronger effect = higher value): -15.6%
- inhibition ([7]; measured here: combination with cisplatin, at 5 µM, stronger effect = higher value): 45.9%
- inhibition ([8]; BGB combo, at 5 µM): 67.6%
- inhibition ([8]; at 0.5 µM): 76.5% (inactive)
- inhibition ([8]; cisplatin combo, at 5 µM): 70.5%
- inhibition [8, 23]: 69.9%
- inhibition [8, 24]: 66.6%
- inhibition ([8]; single agent, at 5 µM): 91.8%
- inhibition ([9]; BGB IC20 combo, at 0.005 µM): 44.2%
- inhibition ([9]; BGB IC40 combo, at 0.005 µM): 19.6%
- inhibition ([9]; BGB IC40 combo, at 0.05 µM): 10.9%
- inhibition ([9]; at 0.5 µM): -21.6% (inactive)
- inhibition ([9]; cisplatin combo, at 0.05 µM): 7.4%
- inhibition ([9]; cisplatin combo, at 0.5 µM): -22.1%
- inhibition ([9]; cisplatin combo, at 5 µM): 19.8%
- inhibition ([9]; measured here: 5 uM single agent, at 5 µM): 19.6%
- inhibition ([10]; at 0.5 µM): 38.7% (inactive)
- inhibition [10, 22]: 42.5%
- inhibition [10, 25]: 54.6%
- inhibition [10, 26]: 60.9%
- inhibition ([11]; at 0.5 µM): 72.2% (inactive)
- inhibition ([11]; measured here: with BGB IC20, at 0.5 µM): 55.2%
- inhibition ([11]; measured here: with BGB IC20, at 5 µM): 54%
- inhibition ([11]; measured here: with cisplatin IC20, at 0.5 µM): 72.6%
- inhibition ([11]; measured here: with cisplatin IC20, at 5 µM): 73%
- inhibition ([11]; single agent, at 5 µM): 89.8%
- inhibition ([12]; at 0.5 µM): 38.6% (inactive)
- inhibition ([12]; measured here: combination with BGB at IC20, at 0.5 µM): 34.3%
- inhibition ([12]; measured here: combination with cisplatin at IC20, at 0.5 µM): 46.2%
- inhibition ([13]; at 0.5 µM): 83.8% (active)
- inhibition ([13]; measured here: combo with BGB at IC20, at 0.5 µM): 82.3%
- inhibition ([13]; measured here: combo with cisplatin at IC20, at 0.5 µM): 76.1%
- inhibition ([14]; at 0.5 µM): 44.8% (inactive)
- inhibition ([14]; measured here: inhibition with BGB combination, at 0.05 µM): 11.9%
- inhibition ([14]; measured here: inhibition with cisplatin combination, at 0.05 µM): 39.3%
- inhibition ([15]; at 0.5 µM): 33.5% (inactive)
- inhibition [15, 25]: 48.6%
- inhibition [15, 26]: 47.1%
- inhibition ([16]; at 0.5 µM): 69.7% (inactive)
- inhibition ([16]; measured here: BGB combination, at 0.5 µM): 58.4%
- inhibition ([16]; measured here: BGB combination, at 5 µM): 53.6%
- inhibition ([16]; measured here: cisplatin combination, at 0.5 µM): 72.1%
- inhibition ([16]; measured here: cisplatin combination, at 5 µM): 74.9%
- inhibition ([17]; BGB combination, concentration series, at 5 µM): 71.3%
- inhibition ([17]; at 0.5 µM): 57.4% (inactive)
- inhibition ([17]; cisplatin combination, concentration series, at 5 µM): 70.5%
- inhibition ([18]; at 0.5 µM): 85.4% (active)
- inhibition ([18]; measured here: combo with BGB IC20, at 0.5 µM): 85.6%
- inhibition ([18]; measured here: combo with cisplatin IC20, at 0.5 µM): 76.9%
- inhibition ([19]; at 0.5 µM): 45.2% (inactive)
- inhibition ([19]; cisplatin combination, at 0.5 µM): 43.7%
- inhibition ([19]; cisplatin combination, at 5 µM): 48.4%
- inhibition ([19]; measured here: BGB IC40 combination 0.05 uM, at 0.05 µM): 22.9%
- inhibition ([19]; single agent, at 5 µM): 62.7%
- inhibition ([20]; at 0.5 µM): 21.7% (inactive)
- inhibition ([20]; cisplatin combo, at 5 µM): 29.2%
- inhibition ([20]; measured here: BGB IC40 combination, at 0.05 µM): 11.1%
- inhibition [20, 25]: 20.9%
- inhibition ([20]; single agent, at 5 µM): 18.7%
- inhibition ([21]; at 0.5 µM): 74.4% (inactive)
- inhibition [21, 23]: 70.7%
- inhibition [21, 24]: 76.3%
- inhibition ([21]; single agent, at 0.05 µM): 49.3%
- inhibition ([21]; single agent, at 5 µM): 85.7%
